# Inconclusive results are not listed. Entries that show only a call come without a potency. Calls of active or inactive are those of the source. The call rests on the fitted dose curve; in most records, active means well fitted cell-killing curve with a large enough effect; inconclusive means small, poorly fitted or top-dose-only effect, or effect the other way; inactive means no such curve, though single readings can be large or run the other way.
# Assay: Cell Viability - LYMP2-004 (AID 966); further: nearly all actives have a fitted effect of over 65% in size
# Settings: LYMP2-004 lymphoblastoid cell viability, qHTS; series mostly up to 92.2 µM
# Text: NIH Chemical Genomics Center [NCGC]
# NIH Molecular Libraries Screening Centers Network [MLSCN]
# National Institutes of Environmental Health Sciences [NIEHS]
# National Toxicology Program [NTP]
# We have developed a 1536-well cell-based assay for quantitative high throughput screening (qHTS) against a number of cell lines to determine in vitro cytotoxicity of small molecules. This particular assay uses a human lymphoblastoid cell line (LYMP2-004) purchased from Coriell Institute for Medical Research.
# NCGC Assay Protocol Summary:
# The CellTiter-Glo luminescent cell viability assay (Promega) is a homogeneous method to measure the number of viable cells in culture. The end point readout of this assay is based on quantitation of intracellular ATP, an indicator of metabolic activity, using the luciferase reaction. Luciferase catalyzes the oxidation of beetle Luciferin to oxyluciferin and light in the presence of ATP. The luminescent signal is proportional to amount of ATP present.
# Using the CellTiter-Glo luminescent cell viability assay, the amount of cellular ATP was measured in the lymphoblastoid cell line with complete culture medium following compound treatment for 24 hours. The assay was performed in opaque white Kalypsys 1536-well plates. In the screen, tetraoctylammonium bromide was used as positive control. Library compounds were measured for their ability to cause acute toxicity in the cell line, as reflected by a decrease in intracellular ATP levels, in a concentration-dependent manner. […] AC50 values were determined from concentration-response data modeled with the standard Hill equation.
# qHTS protocol for CellTiter Glo lymphoblastoid cellular assay
# [Step] [Parameter] [Value] [Description]
# 1. Reagent; 5 uL; 2500 lymphoblastoid cells/well
# 2. Time; 5 hr; 37 C incubation
# 4. Controls; 23 nL; Tetraoctylammonium bromide 6.4pM to 92 uM
# 5. Time; 24 hr; 37 C incubation
# 6. Reagent; 5 uL; CellTiter Glo reagent
# 7. Time; 30 min; Room Temperature
# 8. Detection; Luminescence; Viewlux plate reader
# Keywords: cell viability, cytotoxicity, lymphoblastoid cell line, luminescence, NTPHTS, NTPHTS_NCGC, NIEHS, DSSTox, MLSMR, MLSCN, NIH Roadmap, qHTS, NCGC
row,SMILES,Potency
1,NC(=S)Nc1ccccc1,inactive
2,C=CC1CC=CCC1 (stereo not given),inactive
3,COc1ccc(N)cc1,inactive
4,C[C@]12CC[C@H]3[C@@H](CCC4=CC(=O)CC[C@@]43C)[C@@H]1CC[C@@H]2O,inactive
5,BrCCBr,inactive
6,O=[N+]([O-])c1cccc2ccccc12,inactive
7,ClC(Cl)=C(Cl)Cl,inactive
8,C=CCOC(C)=O,inactive
9,Brc1ccccc1,inactive
10,Brc1ccc(Oc2cc(Br)c(Br)cc2Br)c(Br)c1,inactive
11,C=CCc1ccc2c(c1)OCO2,inactive
12,Cc1ccc([N+](=O)[O-])cc1C,inactive
13,CC(O)CCl (stereo not given),inactive
14,C=CC(C)=O,inactive
15,O=C=NC1CCCCC1,inactive
16,c1ccc(N=Nc2ccccc2)cc1,inactive
17,C=C(C)C(=O)OCC1CO1 (stereo not given),inactive
18,Clc1nc(Cl)nc(Cl)n1,inactive
19,COC1=CC(=O)OC(CCc2ccccc2)C1 (stereo not given),inactive
20,O=C(O)COc1ccc(Cl)cc1Cl,inactive

row,SMILES,Potency
1,O=C(Cl)/C=C/C(=O)Cl,inactive
2,OCC1CO1 (stereo not given),inactive
3,CC(=O)[O-].CC(=O)[O-].O.O.O.[Pb+2],inactive
4,COC1=CC(=O)O[C@@H](/C=C/c2ccc3c(c2)OCO3)C1,inactive
5,CCN(CC)c1ccccc1,inactive
6,ClC(Cl)=C(Cl)C(Cl)=C(Cl)Cl,inactive
7,CCCCCCCCCc1ccc(O)cc1,inactive
8,c1ccc2c(c1)CCCC2,inactive
9,Cc1cccc(C#N)c1,inactive
10,O=NN(c1ccccc1)c1ccccc1,inactive
11,C=C(C)C#N,inactive
12,O=C(Cl)C(Cl)(Cl)Cl,inactive
13,CCSC(=O)Cl,inactive
14,Cc1ccccc1N,inactive
15,CCOP(=S)(OCC)SCSC(C)(C)C,inactive
16,Nc1ccccc1Cl,inactive
17,[O-][Br+2]([O-])O,inactive
18,C=CC(N)=O,inactive
19,CC(C)(C)OOC(C)(C)C,inactive
20,CC(C)(c1ccccc1)c1ccc(O)cc1,inactive

# From PubChem BioAssay (NCATS)
